According to PubChem BioAssay (NCI):
About 83,000 compounds went through this panel and 20% of them were active in at least one assay; those are over-represented in the sample as a whole.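 Assay: single dose, 48 h. Readout: percent growth (0 = no net growth; negative = cell death). Active: <10.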 Unmarked numbers belong to inactive results. Active and inactive are the calls of the source.

Experiments:
Assay in all cases: NCI-60 one-dose screen, 48 h (100 = growth as untreated, 0 = no growth, -100 = all killed)
EKVX NSCLC = conditions: 10 µM unless noted
SN12C renal = conditions: 10 µM unless noted
UO-31 renal = conditions: 10 µM unless noted
TK-10 renal = conditions: 10 µM unless noted
ACHN renal = conditions: 10 µM unless noted
CAKI-1 renal = conditions: 10 µM
A498 renal = conditions: 10 µM unless noted
CCRF-CEM leukemia = conditions: 10 µM unless noted
MOLT-4 leukemia = conditions: 10 µM unless noted
SR leukemia = conditions: 10 µM unless noted
RPMI-8226 leukemia = conditions: 10 µM unless noted
OVCAR-8 ovarian = conditions: 10 µM unless noted
OVCAR-5 ovarian = conditions: 10 µM unless noted
OVCAR-4 ovarian = conditions: 10 µM unless noted
SK-OV-3 ovarian = conditions: 10 µM unless noted
IGROV1 ovarian = conditions: 10 µM unless noted
HS 578T breast = conditions: 10 µM unless noted
NCI/ADR-RES ovarian = conditions: 10 µM unless noted
OVCAR-3 ovarian = conditions: 10 µM unless noted
SK-MEL-2 melanoma = conditions: 10 µM unless noted

Row | Structure (SMILES) | growth (EKVX NSCLC) [%] | growth (SN12C renal) | growth (UO-31 renal) | growth (TK-10 renal) | growth (ACHN renal) | growth (CAKI-1 renal) | growth (A498 renal) | growth (CCRF-CEM leukemia) | growth (MOLT-4 leukemia) | growth (SR leukemia) | growth (RPMI-8226 leukemia) | growth (OVCAR-8 ovarian) | growth (OVCAR-5 ovarian) | growth (OVCAR-4 ovarian) | growth (SK-OV-3 ovarian) [%] | growth (IGROV1 ovarian) | growth (HS 578T breast) | growth (NCI/ADR-RES ovarian) | growth (OVCAR-3 ovarian) [%] | growth (SK-MEL-2 melanoma)
1 | CC(=O)c1sc(Nc2cccc(Nc3nc(C)c(C)s3)c2)nc1C | 68.8 | 55% | 32.2% | 53.6% | 36.5% | 28.1% | 27.7% | 61.2% | 38.3% | 38.5% | 67.9% | 43.4% | 83.5% | 51.5% | 25.8 | 26.4% | 52.7% | 55.6% |  | 
2 | C/C(=C(/C)C1CC1CCN(C(=O)c1ccccn1)S(=O)(=O)c1ccc(C)cc1)C1CCCCC1 (stereo not given) | 77.6 | 98.2% | 86.4% | 105% | 99.3% | 78.9% | 94.6% | 92.5% | 88.2% | 105% | 92.2% | 96.8% | 93.1% | 83.8% | 101 | 103% |  | 81.9% | 108 | 
3 | C=CCn1c(SCC(=O)Nc2ccc(OC)cc2)nnc1-c1ccc(Cl)cc1 | 92.5 | 92.7% | 73.5% | 97.9% | 92.8% | 84.6% | 98.2% | 117% | 84.2% | 74.3% | 105% | 98% | 93.9% | 99.7% | 101 | 89.8% | 92.2% | 83.6% |  | 
4 | CCN1C(=O)N(CC)C2SC(N/N=C/c3ccc(F)cc3)=NC21 (stereo not given) |  | 33.6% | 50.3% | 88.3% | 37.3% | 31.7% | -22.4% (active) | 23.2% | 23.8% | 19.4% | 19.6% | 2.03% (active) | 48.4% | 67.2% | 36.6 | 25.1% | 11.9% | 0.946% (active) |  | 17.2%
5 | Cc1cc(-c2ccc3nc(N)sc3c2)nc2ccc3[nH]ncc3c12 |  | 32% | 51.4% | 50.1% | 40.7% | 20.3% | -9.07% (active) | 27.1% | 33.2% | 13.7% | 39.6% | 41.2% | 57.6% | 61.6% | 31.5 | 33.6% | 6.21% (active) | 13.6% |  | -3.92% (active)
6 | Oc1ccc(CSc2nnc(-c3ccc(Br)cc3)o2)c2cccnc12 | 58.9 | 45.2% | 7.37% (active) | 60% | 17.8% | 25.6% | 74.5% | 15.2% | 24.1% | 42.3% | 10.8% | 27.7% | 89.6% | 22% | 50.2 | 31.6% | -2.18% (active) | 13.4% | 27.4 | 
7 | Cn1nc(Nc2ccccc2)c(C(=O)NN)c1N |  | 97.3% | 81.5% | 118% | 97.4% | 94.1% | 97.2% | 91.1% | 104% | 107% | 106% | 97.5% | 102% | 99.9% | 103 | 95.4% | 99.7% | 93.9% |  | 103%
8 | C=C1C(=O)O[C@@H]2C[C@@H](C)CCC(=O)[C@](C)(OC(C)=O)C[C@H](OC(=O)/C(C)=C\C)[C@@H]12 | 73.2 |  | 85.4% | 55.4% |  | 63.1% | 119% | -17.2% (active) | 50.8% | 4.94% (active) | 32.3% | 66.8% | 114% | 81.2% | 94.8 | 89.2% | 101% | 97.2% | 34.9 | 81%
9 | CC(=O)Nc1ccc(C)c(Nc2cc(-c3ccc(-n4cccn4)cc3)[nH]n2)c1 | 74.7 | 60.9% | 60.6% | 89.6% | 65.8% | 47.2% | 27.3% | 26.1% | 47.8% | 19.2% | 50.3% | 80% | 93.3% | 82.1% | 59.3 | 47.6% | 42.3% | 87.7% |  | 
10 | CN1CCN(c2ccc(C(=O)/C=C/c3ccc(Cl)c(C(F)(F)F)c3)cc2)CC1 | 70.2 | 49.1% | 50.5% | 102% | 65.7% | 64.1% | 81.6% | 11% | 41.6% | 2.99% (active) | 3.06% (active) | 55% | 79.7% | 66% | 105 | 78.1% | 87.3% | 64.4% |  | 
11 | C/C(=C(/c1ccc(O)cc1)c1ccc(OCCN2CCCCCC2)cc1)c1ccccc1 | 59 | 57.2% | 29.4% | 92.6% | 58.7% | 39.2% | 74.6% | 60% |  | -24% (active) | 2.14% (active) | 69.2% | 63.3% | 68.4% | 76.1 | 61.9% | 44.3% | 65.6% |  | 
12 | O=C(CN1C(=O)CSC1=O)Nc1ccc(C(=O)/C=C/c2cc3ccccc3nc2Cl)cc1 | 72.1 | 83.8% | 59.5% | 92.1% | 83.5% | 63% | 94.3% | 45.5% | 36.4% |  | -13.2% (active) | 77.7% | 101% | 46.4% | 101 | 66.9% | 82.7% | 89.5% |  | 
13 | Cc1cc(=O)n2nc(-c3c[nH]c4ccccc34)sc2n1 | 95.3 | 94.5% | 82.1% | 128% | 96.1% | 99.8% | 95.1% | 115% |  |  | 128% | 98.7% | 101% | 104% | 103 | 89.9% | 96.4% | 98% |  | 
14 | COc1ccc([C@H]2[C@H](O)C(=O)N2c2cc(OC)c(OC)c(OC)c2)cc1O | 51.2 | 24.6% | 32.6% | 81.1% | 28.1% | 28.9% | -16% (active) | 16.1% |  |  | 16.5% | -11.5% (active) | 30.1% | 70.3% | 21.4 | 26.7% | 5.02% (active) | 18.6% |  | 
15 | C=CCn1c(SCC(=O)Nc2cccc(C(=O)/C=C/c3ccc(Br)cc3)c2)nc2ccccc2c1=O | 106 | 88.8% | 71.2% | 102% | 84.5% | 73.7% | 89.3% | 95.5% |  |  | -3.89% (active) | 81.6% | 96.2% | 87.9% | 108 | 93.6% | 83.3% | 91.5% |  | 
16 | NC(N)=NS(=O)(=O)c1ccc(N=NC2C(=O)NN(c3ccccc3)C2=O)cc1 (stereo not given) | 110 | 101% | 82.9% | 106% | 95.9% | 87.7% | 98.2% | 116% | 106% | 109% | 98.8% | 104% | 101% | 104% | 112 | 103% | 89% | 99.9% |  | 
17 | Cc1ccc(C2CC(c3ccc(Nc4nc(NCCO)nc(Nc5ccc(Cl)cc5)n4)cc3)=Nc3c(N)nc(N)nc3N2)cc1 (stereo not given) | 33.1 | -65.8% (active) | -91.6% (active) | -84.5% (active) | -36.6% (active) | -9.94% (active) | 77.9% | -23.2% (active) | -29.3% (active) |  | -55.4% (active) | -81% (active) | -63.3% (active) | -54.4% (active) |  | -63.3% (active) | 11.9% | -39.8% (active) |  | 
18 | CC(C)SC1=NC(=C(C(=N1)NC2=ClC=CC=C2)C#N)C3=CC=CC=C3 | 84 | 36.7% | 24.7% | 112% | 23.4% | 64.5% | 71.6% | 63.4% | 83.3% | 69.3% | 88.2% | 46.8% | 80.3% | -4.9% (active) | 88.5 | -5.3% (active) | 65.4% | 52.7% |  | 
19 | Cc1ccc(/C=C/c2nn3c(-c4ccco4)nnc3s2)cc1 | 108 | 107% | 85.6% | 87.9% | 99.9% | 86.8% | 89% | 98.9% |  | 77.3% | 95.4% | 100% | 100% | 102% | 115 | 107% |  | 104% |  | 
20 | CCN1C(=O)N(CC)C2C1NN=C1SC(c3ccccc3)=CC(=O)N12 (stereo not given) | 45.6 | 36.7% | 43.3% | 62.8% | 45.2% | 37.5% | -7.16% (active) | 13.2% | 18.2% | 16.2% | 4.35% (active) | 18.2% | 29.1% | 72.5% | 42.2 | 41.4% |  | 19.2% |  | 
21 | O=c1c2ccccc2nc(COc2ccccc2)n1/N=C/C=C/c1ccccc1 | 86.2 | 87.6% | 89.8% | 106% | 96.8% | 103% | 98.6% | 84.3% | 97.1% | 85.7% | 87.5% | 100% | 98.8% | 90% |  | 90.2% | 94.4% | 91.8% |  | 
22 | COC(=O)c1nc(-c2ccc(C)cc2)oc1S(=O)(=O)N1CCN(c2oc(-c3ccccc3)nc2C#N)CC1 | 106 | 100% | 94% | 111% | 100% | 97.4% | 85.8% | 39.8% |  |  | 97.7% | 102% | 108% | 106% | 119 | 106% | 108% | 103% |  | 
23 | CNC(=O)c1cc(Oc2ccc3nc(NC(=O)c4ccc(CN5CCCN(C)CC5)c(C(F)(F)F)c4)sc3c2)ccn1 | 40.1 | 54.9% | 4.18% (active) | 47.9% | 4.16% (active) | 14.6% | 66.2% | 8.38% (active) | -35.2% (active) | -59.8% (active) | -31.1% (active) | 32.4% | 53.6% | 52.3% | 80.3 | 60.6% | -1.04% (active) | 60.6% |  | 
24 | N#Cc1ccc(S(=O)(=O)Nc2ccc(-c3cnc(N)[nH]3)cc2)cc1 | 105 | 102% | 89.7% | 98.6% | 99.7% | 92.3% | 101% | 98.2% |  |  | 104% | 101% | 98.9% | 104% | 106 | 108% | 98.3% | 102% |  | 
25 | O=[N+]([O-])c1ccc(-c2nnc(SCc3ccc(O)c4ncccc34)n2-c2ccccc2)cc1 | 40.5 | 9.69% (active) | 7.34% (active) | 79.3% | 29.3% | 30.1% | 70.8% | 21% | 43.2% | 40.6% | 17.8% | 17.9% | 73.9% |  | 30.6 | 30.6% | 5.1% (active) | 69% | 30.5 | 
26 | CCOC(=O)c1ccc(N/C=C/C(=O)c2ccccc2)cc1 | 103 | 99.7% | 99.1% | 89.8% | 98.5% | 92.7% | 99.9% | 102% | 97% | 87.8% | 100% | 102% | 101% | 105% | 113 | 110% |  | 103% |  | 
